The supplement of paper PMC8728848
This is one part of a sample in which the strongest signals are shown more often than they occur.

Key:
Experiment in all cases: glycan array binding signal (z-score within array); higher = stronger binding
Details in all cases: glycan notation: IUPAC condensed, linker removed
[1] = target: Fuc(a1-2)Gal(b1-4)GlcNAc(b1-3)Gal(b1-4)GlcNAc
In short: (§1)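 Glycan array binding is given as a within-array Z-score, which can be read as non-binding when negative. The arrays, 3228 of them, came from the Consortium for Functional Glycomics database and were retained only where the protein sequence was available. Z-scores were averaged across arrays of the same protein sequence at different concentrations or buffers and across linkers.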

[2] = target: Fuc(a1-2)Gal(b1-4)[Fuc(a1-3)]GlcNAc(b1-3)Gal(b1-4)[Fuc(a1-3)]GlcNAc
In short: as §1

[3] = target: Fuc(a1-2)[Gal(a1-3)]Gal(b1-4)[Fuc(a1-3)]GlcNAc
In short: as §1

[4] = target: Fuc(a1-3)[Gal(b1-4)]GlcNAc(b1-2)Man(a1-3)[Fuc(a1-3)[Gal(b1-4)]GlcNAc(b1-2)Man(a1-6)]Man(b1-4)GlcNAc(b1-4)[Fuc(a1-6)]GlcNAc
In short: as §1

[5] = target: Gal(a1-3)Gal(b1-4)[Fuc(a1-3)]GlcNAc(b1-2)Man(a1-3)[Gal(a1-3)Gal(b1-4)[Fuc(a1-3)]GlcNAc(b1-2)Man(a1-6)]Man(b1-4)GlcNAc(b1-4)GlcNAc
In short: as §1

Gal(a1-3)GalNAc = target: Gal(a1-3)GalNAc
In short: as §1

Gal(a1-6)Glc = target: Gal(a1-6)Glc
In short: as §1

Gal(b1-3)Gal(b1-4)GlcNAc = target: Gal(b1-3)Gal(b1-4)GlcNAc
In short: as §1

Gal(b1-3)GalNAc = target: Gal(b1-3)GalNAc
In short: as §1

[6] = target: Gal(b1-3)GalNAc(a1-3)[Fuc(a1-2)]Gal(b1-4)GlcNAc
In short: as §1

[7] = target: Gal(b1-3)GlcNAc(b1-2)Man(a1-3)[Gal(b1-3)GlcNAc(b1-2)Man(a1-6)]Man(b1-4)GlcNAc(b1-4)[Fuc(a1-6)]GlcNAc
In short: as §1

[8] = target: Gal(b1-3)[Fuc(a1-4)]GlcNAc(b1-3)Gal(b1-4)[Fuc(a1-3)]GlcNAc
In short: as §1

[9] = target: Gal(b1-4)GlcNAc(b1-2)Man(a1-6)Man(b1-4)GlcNAc(b1-4)GlcNAc
In short: as §1

Gal3S(b1-4)Glc6S = target: Gal3S(b1-4)Glc6S
In short: as §1

Gal3S(b1-4)GlcNAc6S = target: Gal3S(b1-4)GlcNAc6S
In short: as §1

Gal3S6S(b1-4)GlcNAc6S = target: Gal3S6S(b1-4)GlcNAc6S
In short: as §1

Gal6S(b1-4)GlcNAc = target: Gal6S(b1-4)GlcNAc
In short: as §1

[10] = target: GlcNAc(a1-4)Gal(b1-4)GlcNAc(b1-3)Gal(b1-4)GlcNAc
In short: as §1

[11] = target: GlcNAc(b1-2)Man(a1-3)[GlcNAc(b1-2)Man(a1-6)]Man(b1-4)GlcNAc(b1-4)[Fuc(a1-6)]GlcNAc
In short: as §1

[12] = target: GlcNAc(b1-3)[GlcNAc(b1-6)]GalNAc
In short: as §1

[13] = target: GlcNAc(b1-4)GlcNAc(b1-4)GlcNAc(b1-4)GlcNAc(b1-4)GlcNAc
In short: as §1

GlcNAc3Prop(b1-4)GlcNAc = target: GlcNAc3Prop(b1-4)GlcNAc
In short: as §1

[14] = target: Man(a1-2)Man(a1-3)[Man(a1-2)Man(a1-6)]Man
In short: as §1

Man(a1-6)Man = target: Man(a1-6)Man
In short: as §1

[15] = target: Neu5Ac(a2-3)Gal(b1-4)GlcNAc(b1-3)Gal(b1-4)[Fuc(a1-3)]GlcNAc
In short: as §1

[16] = target: Neu5Gc(a2-3)Gal(b1-4)GlcNAc
In short: as §1

B1: FedF (Escherichia coli), Q47212 (protein)
chain: MRLKYILIIPLLLISLSVFASTLQVDKSVSYDWINSSASSAQVTGTLLGTGKTNTTQMPALYTWQHQIYNVNFIPSSSGTLTCQAGTILVWKNGRETQYALECRVSIHHSSGSINESQWGQQSQVGFGTACGNKKCRFTGFEISLRIPPNAQTYPLSSGDLKGSFSLTNKEVNWSASIYVPAIAKSYRLDTSITLPDTVNLKQNQATPVYYTFSAPSVSNTITGIPNQNDMPSSNVKLTIGPIQSKTTALYVQPDATGSWYDLSKSITMTVVKSSMLNFKGINAKPGNVTLSVPIVFEIQ
For B1, which “glycan array binding signal (z-score)” value [1] is on record?
The value was -0.446.

And the “glycan array binding signal (z-score)” value [2]?
Its value is -0.053.

What about the “glycan array binding signal (z-score)” value [3] of the same binder?
The value was 0.755.

And the “glycan array binding signal (z-score)” value [4]?
The value was -0.17.

And the “glycan array binding signal (z-score)” value [5]?
The value was -0.084.

And the “glycan array binding signal (z-score)” value (Gal(a1-3)GalNAc)?
Its value is -0.219.

What about the “glycan array binding signal (z-score)” value (Gal(a1-6)Glc) of the same binder?
Its value is 0.241.

And the “glycan array binding signal (z-score)” value (Gal(b1-3)Gal(b1-4)GlcNAc)?
The value was -0.144.

What about the “glycan array binding signal (z-score)” value (Gal(b1-3)GalNAc) of the same binder?
Its value is -0.092.

And the “glycan array binding signal (z-score)” value [6]?
Its value is -0.088.

What about the “glycan array binding signal (z-score)” value [7] of the same binder?
The value was 0.741.

What about the “glycan array binding signal (z-score)” value [8] of the same binder?
Its value is -0.274.

What about the “glycan array binding signal (z-score)” value [9] of the same binder?
Its value is 0.184.

What about the “glycan array binding signal (z-score)” value (Gal3S(b1-4)Glc6S) of the same binder?
Its value is 1.04.

And the “glycan array binding signal (z-score)” value (Gal3S(b1-4)GlcNAc6S)?
Its value is 0.729.

And the “glycan array binding signal (z-score)” value (Gal3S6S(b1-4)GlcNAc6S)?
The value was 1.97.

And the “glycan array binding signal (z-score)” value (Gal6S(b1-4)GlcNAc)?
The value was 0.402.

And the “glycan array binding signal (z-score)” value [10]?
The value was 0.918.

What about the “glycan array binding signal (z-score)” value [11] of the same binder?
The value was 1.99.

What about the “glycan array binding signal (z-score)” value [12] of the same binder?
The value was -0.248.

What about the “glycan array binding signal (z-score)” value [13] of the same binder?
Its value is -0.269.

What about the “glycan array binding signal (z-score)” value (GlcNAc3Prop(b1-4)GlcNAc) of the same binder?
Its value is 13.7.

And the “glycan array binding signal (z-score)” value [14]?
Its value is 0.257.

What about the “glycan array binding signal (z-score)” value (Man(a1-6)Man) of the same binder?
Its value is -0.145.

And the “glycan array binding signal (z-score)” value [15]?
The value was -0.292.

What about the “glycan array binding signal (z-score)” value [16] of the same binder?
The value was -0.223.
